Shiga inhibitor = Shiga toxin inhibition; Vero cells, Shiga toxin protein synthesis inhibition reporter; 290,000 compounds, 9.2% hits; inhibition, % at 38.7 µM; in the data active = inhibition mostly above about 28%, no sharp cut-off; inactive = mostly below about 43%
LmPK inhibitor = LmPK (Leishmania mexicana) enzyme inhibition; purified LmPK, Kinase-Glo ATP luminescence, 1 h; Q27686; Potency, µM (series often up to 57.5 µM), usual class: inhibitors; 290,000 compounds, 0.37% hits
Target sequence (Q27686 whole entry, looked up): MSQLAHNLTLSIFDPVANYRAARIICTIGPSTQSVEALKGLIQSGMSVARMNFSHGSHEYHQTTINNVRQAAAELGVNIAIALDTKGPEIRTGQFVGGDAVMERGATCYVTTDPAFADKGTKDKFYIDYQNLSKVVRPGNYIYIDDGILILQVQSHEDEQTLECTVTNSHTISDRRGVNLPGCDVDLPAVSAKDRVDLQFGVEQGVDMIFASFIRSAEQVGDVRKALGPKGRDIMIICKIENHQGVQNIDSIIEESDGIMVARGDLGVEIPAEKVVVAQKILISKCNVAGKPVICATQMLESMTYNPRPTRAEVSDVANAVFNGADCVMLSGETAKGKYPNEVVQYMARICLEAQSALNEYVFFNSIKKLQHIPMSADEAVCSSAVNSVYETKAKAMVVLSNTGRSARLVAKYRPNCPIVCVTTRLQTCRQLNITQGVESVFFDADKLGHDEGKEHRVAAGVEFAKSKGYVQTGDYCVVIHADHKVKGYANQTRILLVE
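qHTS format; LmPK 0.1 nM; substrates PEP 0.5 mM and ADP 0.1 mM. One-hour room-temperature incubation, then coupled luciferase luminescence; 0.5 nM enzyme wells mark activation.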
Pf growth 48h = inhibits P. falciparum growth in the first generation, 48 h. P. falciparum luciferase growth in erythrocytes, 48 h. Potency, µM (titrated, usually from 28.7 µM), hits mostly inhibitors. 310,000 compounds, 5.9% hits. AID 504832
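Erythrocytes infected with P. falciparum carrying an integrated firefly luciferase reporter (2% hematocrit, 0.1% parasitemia final) were exposed to compounds in RPMI 1640 with 0.5% Albumax at 37 C, 5% CO2. Growth inhibition was scored as reduced luminescence.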
CHX counter = counter-screen hit for Shiga toxin inhibitors, cycloheximide | 300,000 compounds, 12% hits | cell reporter, cycloheximide protein synthesis inhibition counterscreen | AID 2314 | max response, %; in the data active = max response mostly above about 13%, no sharp cut-off; inactive = mostly below about 14%; note: read at 38.3 µM for the half of the compounds with a filed dose
Pf growth 96h = P. falciparum growth inhibition at 96 hour, primary screen for plastid delayed-death inhibitors | 320,000 compounds, 6.9% hits | P. falciparum luciferase reporter growth, 96 h | Potency, µM (highest dose often 28.7 µM), usual class: inhibitors
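Compounds incubated with erythrocytes infected by luciferase-expressing P. falciparum (2% hematocrit, 0.05% parasitemia final) for 96 hours, 37 C in 5% CO2. Growth inhibition scored as decreased luciferase luminescence.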
Numbers stand for hits; . = inactive; ? = inconclusive; / = no result shown; + = active, no number; [ ] = remark or other dose. This is a sample that favours compounds with a hit; in the whole collection about 22% have one here. Unless noted, calls come from the whole dose curve; as a rule, active = well fitted inhibition curve with a large enough effect; inconclusive = small, poorly fitted or top-dose-only effect, or another doubt; inactive = no such curve, though single readings can be large or run the other way.

SMILES | Shiga inhibitor | LmPK inhibitor | Pf growth 48h | CHX counter | Pf growth 96h
COc1cccc(CNC(C)(C)CO)c1OCc1ccc(Cl)cc1 | . | . | ? | . | .
CC(C)C[C@H](N)C(=O)N[C@H](C(=O)N[C@@H](CCCN=C(N)N)C(=O)N[C@H](CS)C(=O)NCC(=O)N[C@@H](CCCCN)C(=O)N[C@@H](Cc1cnc[nH]1)C(=O)N[C@@H](CO)C(=O)N[C@@H](CCCN=C(N)N)C(=O)O)C(C)C | . | / | / | . | /
Cc1ccc(C(=O)N(C)CC(=O)Nc2ccc(N3CCOCC3)cc2)s1 | / | / | . | / | .
Cc1ccc(S(=O)(=O)N/N=C\c2ccc3c(c2)OCO3)cc1 | . | . | . | 15.7 | .
CC(c1ccccc1)c1nnc(NC(=O)c2ccc3c(c2)OCO3)s1 (centres undefined) | . | . | ? | . | .
CC1CCCCN1S(=O)(=O)c1ccc(C(=O)Nc2nnc(C3CC3)o2)cc1 (centres undefined) | . | . | ? | . | 12µM
CCN(CC)CCCN(C(=O)c1ccco1)c1nc(-c2ccc(C)cc2)cs1 | . | . | ? | . | .
O=C(CN1CCN(Cc2ccccc2Cl)C1=O)NC1CCCCCC1 | . | . | / | . | ?
CCc1ccc2oc(C(=O)Nc3nonc3CC)c(C)c2c1 | 52.6 | . | . | 58.9 | .
C(=N\N(c1ccccc1)c1ccccc1)/c1ccc2c(c1)OCO2 | . | . | ? | . | ?
Cc1cc(NC(=O)Nc2cc(F)ccc2F)no1 | . | . | . | 9.2 | .
Cc1csc(NC(=O)c2ccc(C(=O)Nc3nc(C)cs3)cc2)n1 | . | . | ? | . | ?
COc1ccc(N(CC(=O)NCCSc2ccccn2)S(C)(=O)=O)cc1 | . | . | / | . | .
O=[n+]1cc(-c2ccccc2)n([O-])c2c1CCCCC2 | . | . | . | 16 | 15µM
CC(C)(C)C(=O)COC(=O)c1ccc(O)cc1 | 40.3 | . | . | . | .
Cc1ccc2oc(=O)c(/C=C(\O)c3sc(C)nc3C)nc2c1 | . | . | ? | . | 10.4µM
COc1ccc(/C=N/NC2=NCCCCC2)c(OC)c1 | . | . | . | . | .
CCOCCCNC(=O)C1CCN(Cc2ccc(OCc3ccccc3)c(OC)c2)CC1 | . | . | . | 18 | ?
Cc1c(Cl)cccc1NC(=O)CC1Oc2ccccc2NC1=O (centres undefined) | . | . | . | . | .
O=C(NNCc1ccc(O)cc1)c1ccccc1Cl | 38.8 | . | . | 45.5 | .
CN(C)CCNc1nc2sc3c(c2c(=O)n1-c1ccc(F)cc1)CCCCC3 | . | . | 10.4µM | . | ?
COc1ccc2nc(SCC(=O)N3CCNC3=O)[nH]c2c1 | 79 | . | . | 48 | .
Cc1ccc(F)cc1CNC(=O)C1CCC(=O)N(CCCN2CCCC2=O)C1 (centres undefined) | . | . | . | 22.3 | .
COc1ccc(-c2noc3c2-c2nc(-c4cccc(C)c4)sc2CC3)cc1 | . | . | . | . | .
CC1=C(C(=O)Nc2ccccc2)C(c2ccncc2)C(C#N)=C(SCC(=O)NC(C)C)N1 (centres undefined) | . | . | 10µM | . | .
SMILES | Shiga inhibitor | LmPK inhibitor | Pf growth 48h | CHX counter | Pf growth 96h
C/C(=N/NC(=O)c1cc(C2CC2)[nH]n1)c1cccs1 | . | 22.4µM | / | 24.8 | .
COc1ccc2c(c1)CCc1c(C(=O)NCCN3CCOCC3)noc1-2 | . | . | . | . | .
COc1ccccc1N=Nc1nc(-c2ccccc2)c(-c2ccccc2)[nH]1 | . | . | . | 12 | 2.3µM
Oc1ccccc1-c1nnc(COc2ccccc2)o1 | . | . | / | 27 | .
Cc1ccc2oc(=O)c(/C=C(\O)C(C)(C)C)nc2c1 | . | . | ? | . | .
c1ccc(Cn2nnc3c(N4CCC5(CC4)OCCO5)ncnc32)cc1 | . | . | . | . | 12µM
O=C(O)CCC(=O)c1ccc2c(c1)OCCO2 | . | . | / | . | ?
Cc1ccc(/C=C/C(=O)NCC2COc3ccccc3O2)o1 (centres undefined) | . | . | . | 15.8 | ?
O=C(Cn1cc(C(F)(F)F)cc(Cl)c1=O)NCc1ccc(F)cc1 | 87 | . | . | . | .
COc1ccc(C(=O)CN2C(=O)COc3ccccc32)cc1 | . | . | . | . | .
Cc1cc(C)c2c(c1)/C(=N/NC(=O)c1ccc(O)cc1)CCC2 | 36 | . | ? | 22 | .
Nc1nnc(SCCCC(=O)c2ccc(F)cc2)s1 | + | . | . | 32.9 | .
CCOc1ccc2nc(NC(=O)CN3CCOCC3)sc2c1 | 87.3 | . | 4.15µM | 36.7 | .
Nc1ccc(C(=O)N/N=C/c2sc(N3CCOCC3)nc2-c2ccccc2)cc1 | . | . | ? | . | ?
CC1CCCCC1NC(=O)c1ccc(CSc2nc3ccncc3[nH]2)cc1 (centres undefined) | . | . | ? | . | 5.2µM
O=Cc1ccc(Oc2cnccn2)cc1 | . | . | . | . | .
COc1ccc(-n2cc(-c3ccccc3)[nH]c2=S)cc1 | . | ? | . | . | ?
COCCNC(=O)c1cc2nc(-c3ccc(F)cc3)cc(C(F)(F)F)n2n1 | . | . | . | . | ?
COc1ccc(/C(N)=N/OC(=O)Cc2cccs2)cc1OC | 33 | . | . | 27 | .
CCOc1ccc(CNS(=O)(=O)c2cc(CN3C(=O)c4cccnc4C3=O)ccc2OC)cc1 | . | . | . | . | ?
O=C(Nc1ccc([N+](=O)[O-])cc1)C(=O)Nc1cccc(C(=O)O)c1 | . | 25µM | ? | . | .
O=C(NCCN1CCOCC1)C(=O)NCC1OCCN1S(=O)(=O)c1ccc(Br)cc1 (centres undefined) | . | . | . | . | .
N#Cc1cc2c(nc1S(=O)(=O)Cc1ccccc1)CCCC2 | . | . | . | . | .
CCc1nc2oc3ccccc3c(=O)c2c(=O)n1CCOC | . | . | / | . | ?
COC(=O)c1ccc(CSc2nc3c(cnn3-c3ccc(C)cc3)c(=O)[nH]2)o1 | . | . | . | . | .
O=C(NCCCN1CCCC1=O)Nc1ccc([N+](=O)[O-])cc1 | . | . | . | 18 | ?
Cn1c(CC(=O)Nc2ccccc2F)nnc1SCC(=O)NC1CCCC1 | . | . | . | . | .
CC1(C)O[C@@H]2C[C@H]3[C@@H]4C[C@H](F)C5=CC(=O)C=C[C@]5(C)[C@@]4(F)[C@@H](O)C[C@]3(C)[C@]2(C(=O)CO)O1 | . | . | ? | . | ?
CCN(Cc1ccncc1)C(=O)c1cc(COc2ccc(OC)cc2Cl)on1 | 99 | . | . | 42 | ?
COc1ccc(OCC(O)Cn2c(=N)n(Cc3ccccc3)c3ccccc32)cc1 (centres undefined) | . | . | ? | . | ?

Bioassay records (PubChem)
